According to the supplement of paper PMC11732987, “Enantioselective OTUD7B fragment discovery through chemoproteomics screening and high-throughput optimisation” (Communications Chemistry, 2025):

Legend:
Assay in all cases: log2 ratio of Biotin-Ahx-Ub-VS probe labelling (fragment/DMSO); higher = less target engagement (more negative = stronger competition), active = hit call of the paper (q ≤ 0.05, log2 ratio ≤ -1)
Details in all cases: compound concentration: 200 uM; treatment time: 3 h
ALG13 = biological target: T1, ALG13 (UniProt Q9NP73)
T1 sequence (whole entry): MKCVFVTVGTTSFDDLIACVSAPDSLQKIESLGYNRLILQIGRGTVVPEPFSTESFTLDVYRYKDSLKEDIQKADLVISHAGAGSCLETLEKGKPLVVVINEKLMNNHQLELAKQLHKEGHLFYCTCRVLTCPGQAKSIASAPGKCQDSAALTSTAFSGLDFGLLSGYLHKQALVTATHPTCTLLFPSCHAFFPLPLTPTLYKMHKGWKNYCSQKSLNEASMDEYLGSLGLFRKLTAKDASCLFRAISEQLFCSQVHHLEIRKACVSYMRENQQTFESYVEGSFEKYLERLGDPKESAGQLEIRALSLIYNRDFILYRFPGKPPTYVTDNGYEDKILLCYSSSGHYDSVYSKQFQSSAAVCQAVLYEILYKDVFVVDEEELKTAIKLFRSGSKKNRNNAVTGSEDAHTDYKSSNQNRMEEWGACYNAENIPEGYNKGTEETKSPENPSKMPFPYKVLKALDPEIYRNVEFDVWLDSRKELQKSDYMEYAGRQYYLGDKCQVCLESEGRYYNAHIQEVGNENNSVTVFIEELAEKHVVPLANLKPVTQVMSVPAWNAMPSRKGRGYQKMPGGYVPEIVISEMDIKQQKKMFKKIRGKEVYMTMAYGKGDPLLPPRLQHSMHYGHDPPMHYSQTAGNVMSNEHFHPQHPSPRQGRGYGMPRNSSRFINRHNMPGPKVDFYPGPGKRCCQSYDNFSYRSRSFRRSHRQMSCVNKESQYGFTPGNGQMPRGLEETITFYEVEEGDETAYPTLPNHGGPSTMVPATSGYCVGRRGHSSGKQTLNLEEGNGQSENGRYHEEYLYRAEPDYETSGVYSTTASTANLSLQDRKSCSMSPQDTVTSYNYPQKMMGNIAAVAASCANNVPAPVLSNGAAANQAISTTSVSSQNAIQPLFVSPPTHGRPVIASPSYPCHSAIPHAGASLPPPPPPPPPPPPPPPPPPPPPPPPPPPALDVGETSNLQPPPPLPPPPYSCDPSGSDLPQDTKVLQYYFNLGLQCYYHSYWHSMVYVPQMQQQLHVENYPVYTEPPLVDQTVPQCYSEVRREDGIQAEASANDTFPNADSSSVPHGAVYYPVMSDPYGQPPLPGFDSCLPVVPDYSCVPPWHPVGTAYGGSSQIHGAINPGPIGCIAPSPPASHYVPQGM
In short: (§1)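 Fragment (200 µM) or vehicle was incubated for 3 h with triplicate HEK293T lysate samples of 495 µg, which were then treated with Biotin-Ahx-Ub-VS at 0.5 µM final for 1 h. Labelled DUBs were enriched on NeutrAvidin, digested with LysC and trypsin, and analysed by diaPASEF LC-MS/MS. Values are average log2 fragment/vehicle ratios from an unpaired t-test on global-median-normalised Spectronaut label-free quantities, using proteins with ≥2 unique peptides.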

ATXN3 = ATXN3 (UniProt P54252)
In short: as §1

BAP1 = biological target: T2, BAP1 (UniProt Q92560)
T2 sequence (whole entry): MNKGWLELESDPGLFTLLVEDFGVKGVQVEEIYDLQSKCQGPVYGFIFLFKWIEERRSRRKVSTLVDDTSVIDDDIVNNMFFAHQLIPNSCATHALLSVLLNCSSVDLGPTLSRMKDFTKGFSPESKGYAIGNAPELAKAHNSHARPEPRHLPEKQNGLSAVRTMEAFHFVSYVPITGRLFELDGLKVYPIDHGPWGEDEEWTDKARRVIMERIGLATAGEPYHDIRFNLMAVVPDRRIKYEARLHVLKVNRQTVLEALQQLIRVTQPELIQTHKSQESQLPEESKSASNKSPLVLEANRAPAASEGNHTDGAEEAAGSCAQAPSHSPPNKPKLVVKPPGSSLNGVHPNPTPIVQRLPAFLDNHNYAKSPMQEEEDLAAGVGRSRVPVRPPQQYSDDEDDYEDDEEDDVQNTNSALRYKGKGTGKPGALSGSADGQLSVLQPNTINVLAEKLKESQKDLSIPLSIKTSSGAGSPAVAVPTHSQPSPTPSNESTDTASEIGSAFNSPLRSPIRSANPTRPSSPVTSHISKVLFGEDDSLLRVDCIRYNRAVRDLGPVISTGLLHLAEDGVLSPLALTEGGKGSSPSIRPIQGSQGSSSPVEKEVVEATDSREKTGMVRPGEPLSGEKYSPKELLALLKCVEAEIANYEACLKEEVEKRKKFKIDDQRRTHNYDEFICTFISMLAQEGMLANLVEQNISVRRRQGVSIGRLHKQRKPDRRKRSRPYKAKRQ
In short: as §1

EIF3F = EIF3F (UniProt O00303)
In short: as §1

EIF3H = EIF3H (UniProt O15372)
In short: as §1

FAM105A = biological target: T3, FAM105A (UniProt Q9NUU6)
T3 sequence (whole entry): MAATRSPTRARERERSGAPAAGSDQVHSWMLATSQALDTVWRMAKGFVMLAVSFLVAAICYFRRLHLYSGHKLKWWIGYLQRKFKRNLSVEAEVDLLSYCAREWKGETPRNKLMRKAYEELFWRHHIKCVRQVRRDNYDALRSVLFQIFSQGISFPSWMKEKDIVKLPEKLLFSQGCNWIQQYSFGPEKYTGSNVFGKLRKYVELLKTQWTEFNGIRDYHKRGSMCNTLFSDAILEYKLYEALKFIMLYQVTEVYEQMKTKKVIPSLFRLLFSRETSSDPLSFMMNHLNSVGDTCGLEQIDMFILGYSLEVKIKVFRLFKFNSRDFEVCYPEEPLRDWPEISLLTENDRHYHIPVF
In short: as §1

OTUB1 = OTUB1 (UniProt Q96FW1)
In short: as §1

OTUD4 = biological target: T4, OTUD4 (UniProt Q01804)
T4 sequence (whole entry): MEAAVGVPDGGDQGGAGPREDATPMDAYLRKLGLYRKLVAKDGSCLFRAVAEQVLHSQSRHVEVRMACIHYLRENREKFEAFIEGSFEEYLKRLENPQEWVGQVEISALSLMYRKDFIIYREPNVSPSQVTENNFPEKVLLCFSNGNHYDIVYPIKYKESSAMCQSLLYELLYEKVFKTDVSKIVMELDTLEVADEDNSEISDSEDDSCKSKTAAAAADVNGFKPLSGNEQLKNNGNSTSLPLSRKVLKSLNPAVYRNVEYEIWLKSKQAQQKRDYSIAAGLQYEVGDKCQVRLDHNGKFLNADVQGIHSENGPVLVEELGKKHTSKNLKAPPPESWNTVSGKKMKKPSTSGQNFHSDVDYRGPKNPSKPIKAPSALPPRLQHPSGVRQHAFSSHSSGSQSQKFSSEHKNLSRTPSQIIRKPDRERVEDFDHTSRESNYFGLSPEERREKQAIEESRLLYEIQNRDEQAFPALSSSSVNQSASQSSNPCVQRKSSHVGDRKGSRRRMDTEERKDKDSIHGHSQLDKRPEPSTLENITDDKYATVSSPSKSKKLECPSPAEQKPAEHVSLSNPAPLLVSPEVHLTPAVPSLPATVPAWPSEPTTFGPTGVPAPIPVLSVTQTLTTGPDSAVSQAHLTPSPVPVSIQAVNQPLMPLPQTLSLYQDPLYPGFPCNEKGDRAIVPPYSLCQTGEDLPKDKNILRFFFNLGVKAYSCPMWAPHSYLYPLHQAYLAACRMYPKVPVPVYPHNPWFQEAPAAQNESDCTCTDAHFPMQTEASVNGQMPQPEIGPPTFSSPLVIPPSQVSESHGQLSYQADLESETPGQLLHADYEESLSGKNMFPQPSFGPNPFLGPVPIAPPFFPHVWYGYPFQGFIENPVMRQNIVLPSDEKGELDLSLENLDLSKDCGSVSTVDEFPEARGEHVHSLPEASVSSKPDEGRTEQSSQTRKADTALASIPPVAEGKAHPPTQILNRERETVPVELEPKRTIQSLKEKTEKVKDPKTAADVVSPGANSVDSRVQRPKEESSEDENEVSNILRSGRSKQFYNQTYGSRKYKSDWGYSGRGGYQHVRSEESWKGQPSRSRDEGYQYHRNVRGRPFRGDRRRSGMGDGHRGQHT
In short: as §1

OTUD5 = biological target: T5, OTUD5 (UniProt Q96G74)
T5 sequence (whole entry): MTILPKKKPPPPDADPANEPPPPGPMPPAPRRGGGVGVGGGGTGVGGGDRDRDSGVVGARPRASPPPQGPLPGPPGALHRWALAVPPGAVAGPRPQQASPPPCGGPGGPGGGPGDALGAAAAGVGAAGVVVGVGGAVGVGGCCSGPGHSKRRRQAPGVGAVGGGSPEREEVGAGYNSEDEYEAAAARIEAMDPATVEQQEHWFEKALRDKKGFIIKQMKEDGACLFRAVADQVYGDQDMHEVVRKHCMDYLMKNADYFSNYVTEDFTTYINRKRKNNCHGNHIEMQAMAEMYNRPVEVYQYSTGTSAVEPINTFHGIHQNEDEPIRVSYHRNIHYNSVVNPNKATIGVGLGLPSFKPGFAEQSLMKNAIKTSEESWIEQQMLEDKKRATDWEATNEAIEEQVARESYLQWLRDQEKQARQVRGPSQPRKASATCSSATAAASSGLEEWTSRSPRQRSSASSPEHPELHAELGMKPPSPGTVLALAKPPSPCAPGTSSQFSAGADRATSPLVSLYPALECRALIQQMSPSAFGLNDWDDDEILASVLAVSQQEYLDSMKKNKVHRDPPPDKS
In short: as §1

Measured: log2 ratio of Biotin-Ahx-Ub-VS probe labelling

ATXN3, sequence (P54252 whole entry): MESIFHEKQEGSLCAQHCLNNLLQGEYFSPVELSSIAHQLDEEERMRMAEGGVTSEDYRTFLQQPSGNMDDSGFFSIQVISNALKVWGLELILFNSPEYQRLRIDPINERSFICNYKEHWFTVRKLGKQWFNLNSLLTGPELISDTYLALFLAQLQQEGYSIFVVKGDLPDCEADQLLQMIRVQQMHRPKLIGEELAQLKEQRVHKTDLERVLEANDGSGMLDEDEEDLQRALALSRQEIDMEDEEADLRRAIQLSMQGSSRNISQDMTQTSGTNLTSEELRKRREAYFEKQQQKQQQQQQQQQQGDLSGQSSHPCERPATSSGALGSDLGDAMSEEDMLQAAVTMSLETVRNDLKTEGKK
OTUB1, sequence (Q96FW1 whole entry): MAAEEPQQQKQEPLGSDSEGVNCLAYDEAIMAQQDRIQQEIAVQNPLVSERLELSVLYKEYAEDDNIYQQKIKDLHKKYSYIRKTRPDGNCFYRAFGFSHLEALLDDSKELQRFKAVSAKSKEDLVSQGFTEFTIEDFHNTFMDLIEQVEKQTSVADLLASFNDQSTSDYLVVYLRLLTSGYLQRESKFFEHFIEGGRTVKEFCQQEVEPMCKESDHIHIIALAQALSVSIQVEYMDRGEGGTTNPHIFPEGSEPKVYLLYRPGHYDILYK
EIF3F, sequence (O00303 whole entry): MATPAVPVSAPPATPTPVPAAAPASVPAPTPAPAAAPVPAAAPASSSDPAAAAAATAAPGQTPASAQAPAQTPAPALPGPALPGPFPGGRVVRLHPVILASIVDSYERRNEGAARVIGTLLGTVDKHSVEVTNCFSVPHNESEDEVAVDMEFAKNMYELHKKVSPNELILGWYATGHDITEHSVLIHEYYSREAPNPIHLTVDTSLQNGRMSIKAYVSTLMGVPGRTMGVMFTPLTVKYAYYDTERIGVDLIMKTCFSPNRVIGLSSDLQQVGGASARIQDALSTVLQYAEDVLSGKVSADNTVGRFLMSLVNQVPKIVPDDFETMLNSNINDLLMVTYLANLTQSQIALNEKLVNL
EIF3H, sequence (O15372 whole entry): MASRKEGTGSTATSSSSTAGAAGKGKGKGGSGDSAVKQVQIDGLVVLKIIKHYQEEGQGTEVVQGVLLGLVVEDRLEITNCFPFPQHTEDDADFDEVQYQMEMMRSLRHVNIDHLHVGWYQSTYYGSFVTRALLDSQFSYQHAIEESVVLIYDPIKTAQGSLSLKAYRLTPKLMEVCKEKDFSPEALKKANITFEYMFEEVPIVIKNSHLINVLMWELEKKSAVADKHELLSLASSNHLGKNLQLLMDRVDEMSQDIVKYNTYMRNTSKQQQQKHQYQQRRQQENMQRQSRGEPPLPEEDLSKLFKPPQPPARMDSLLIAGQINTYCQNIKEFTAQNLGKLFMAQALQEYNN

CCCn1nccc1NC(=O)CCl
inactive: ALG13 0.12 | ATXN3 -0.199 | EIF3F -0.613 | EIF3H 0.123 | FAM105A 0.145 | OTUB1 -0.396 | OTUD4 0.00925 | OTUD5 -0.138
active: BAP1 -3.06
